Test results taken from the OligoGym collection.

Each sequence was assayed against SLC10A7 (assay: pooled miR-30 sensor sort-seq; sequence = guide strand). Details: shRNA.
Note: reference of the scale not given here.

Sequence	sensor-assay potency score (higher = more potent)
TATCTTCGGACAATCTGTCCAA	-0.198
ATGAGGAGTACACTGCTGCTGA	-0.89
TTTAGCTCCAGCGATCGCCAGC	-1.45
TATAGATACAACATTTACTTGC	0.105
AACAGTATGAGAACAAGGCTGA	0.508
TACATCATTATAAACTCTGTAA	-0.408
TAAAAGCATAAAACTCAGCTGG	-0.225
TTCTGCCTTGATACCATCCAAG	-1.16

What follows are sequences tested against SLC12A1 in the same assay as above. Details: shRNA.

Sequence	sensor-assay potency score (higher = more potent)
TATCTTTGATAGTCGCTTCCAA	0.0928
TTCCAATGCTAGTCTCTCCTGT	0.793
TTGTAGACTCAACTACTTCTTA	-0.589
TATGACACTAACTTGAAAGCGA	0.571
TTGCTCGTGAATCTCAAGCAGG	-0.686
TTGTGTGAGAATCATAAGCGTG	-0.782
TTTCTTATATCCAATCACCAGA	-0.816
TTTCTTGTTTATCAACAGCAGT	-1.1
TTGAGTGCTGGCTTCCACCAGT	-0.0176
TTGATGACAAACATGACTGCAC	0.915
TTGAATATTTTGTAGACTCAAC	-1.22
TTTGTGAGGATTTCCAACCAAG	-0.956

What follows are sequences tested against SLC12A6 in the same assay as above. Details: shRNA.

Sequence	sensor-assay potency score (higher = more potent)
TTCTTTAGTAAGATGAAGCTGT	0.156
TTACTCGGGAACTAGATCGAGA	-0.428
TTGTTAACTATAACCTCGTTGA	-0.0795
TATTGAGATAAGCATTTCGAGC	-1.39
TAGCTTGTAGCAGCCTCGGTGC	-1.11
TATCAAAATATTCATCTCCTTC	-0.342
TTGTCTCTGAGAACAACCCCTT	-0.146
TACTGTTGTCTTCTAATTGGGC	-0.548
TGTACTTGTAGATCATACCAGC	-0.605
TAAGTCTTCATCTAGTTTCAGT	-0.702
TTTTAGTGTGTGGAGGTCCTTC	-0.634
TTTTTGAAGAAGTAGAGGCTGC	0.521

Each sequence was assayed against SLC13A5 in the same assay as above. Details: shRNA.

Sequence	sensor-assay potency score (higher = more potent)
TTTCTTGCTCTCTAGCCCGCAG	-0.697
TTGTCCACCAGCTCCAGGCCGG	-0.842
TACTGGACACACACCTGCCTGG	-0.809
TTTAATGAGAGCAAGAGCTGGA	0.762
TTGCTGTCAGGAAACAACTCGT	-0.663
TTTAAAATTGAATCTCATGTAA	-0.532
TTGACAGCCAAAAACACACAGA	-0.786
TTATGTTCATTATGACTCCTGT	0.0164
